Consider 9 compounds from PubChem BioAssay (EPA / NIEHS).

Records with an inconclusive call do not appear. The source made the active and inactive calls. Rule for the calls, unless noted: active = hit-call score of the fitted dose curve at least 0.9, where 1 is the maximum; inactive = score below 0.9.

As usually defined, the AC50 is the concentration at which the activity in the assay is half-maximal.

Assay [1] is described as follows: ATG_RORE_CIS: Attagene CIS-FACTORIAL HepG2 Assay for human RAR-related Orphan Receptor Element (RORE) (AID 2282959). To be noted: HepG2 Attagene cis-factorial RORE reporter, mRNA; actives raise or lower the signal. Summed up:
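Transient MRTU transfection of human HepG2 liver cells (FuGene 6); 24 h compound exposure; TriZol RNA, oligo(dT) RT, PCR, FAM labeling, HpaI cut, CE fragment analysis. DMSO = negative control/baseline.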

Assay [2] is described as follows: ATG_Sox_CIS: Attagene CIS-FACTORIAL HepG2 Assay for human SRY-box transcription factor (SOX) (AID 2282960). To be noted: HepG2 Attagene cis-factorial SOX reporter, mRNA; actives raise or lower the signal. In short, it runs like this: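 Endogenous factor activity in human liver HepG2 cells carrying transfected cis-regulated reporter units. RNA taken 24 h post-dose, reverse-transcribed, PCR-amplified and sized by capillary electrophoresis. Gain or loss of signal fitted relative to DMSO.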

Assay [3] addresses Transcription factor Sp1 (Homo sapiens) (UniProt P08047). The assay is described as follows: ATG_Sp1_CIS: Attagene CIS-FACTORIAL HepG2 Assay for human Specificity Protein 1 (Sp1) (AID 2282961). To be noted: HepG2 Sp1 cis-reporter transcription, actives raise or lower the signal. Summed up: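 Transient MRTU-transfected HepG2, 24 h compound exposure. Total RNA → oligo(dT) RT → PCR of reporter → 6-FAM primer extension → HpaI digest → CE. Endpoint fitted both directions vs DMSO.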

The nature of assay [4]: ATG_SREBP_CIS: Attagene CIS-FACTORIAL HepG2 Assay for human Sterol Regulatory Element Binding (SREBP) (AID 2282962). To be noted: HepG2 Attagene cis-factorial SREBP reporter, mRNA; actives raise or lower the signal. Summed up: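 In this cis-format assay, HepG2 liver cells express reporters controlled by promoter elements responsive to native transcription factors. Exposure lasts 24 h; reporter mRNA fluorescence from capillary electrophoresis gives the signal, fitted bidirectionally against DMSO.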

For assay [5], the target named is Signal transducer and activator of transcription 3 (Homo sapiens) (UniProt P40763). The assay is described as follows: ATG_STAT3_CIS: Attagene CIS-FACTORIAL HepG2 Assay for human Signal Transducer and Activator of Transcription 3 (STAT3) (AID 2282963). To be noted: HepG2, Attagene cis-factorial STAT3 reporter transcription; actives raise or lower the signal. Summed up:
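HepG2, MRTU-transfected, 24 h dosing. RNA → RT → PCR → FAM label → HpaI → CE. Bidirectional fit vs DMSO.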

The nature of assay [6]: ATG_TA_CIS: Attagene CIS-FACTORIAL HepG2 Assay for human TA Basal Promoter (AID 2282964). The conditions noted are these: HepG2 Attagene CIS-factorial TA basal promoter reporter; actives raise or lower the signal. In short, it runs like this:
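Background internal-marker endpoint from a 52-component HepG2 cis-reporter panel. Cells treated 24 h; reporter transcripts quantified via RT-PCR and CE fluorescence against DMSO baseline.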

Assay [7] can be described thus: ATG_TCF_b_cat_CIS: Attagene CIS-FACTORIAL HepG2 Assay for human T-Cell-Factor with beta-catenin (TCF/b-cat) (AID 2282965). The conditions noted are these: HepG2 TCF/beta-catenin cis-reporter transcription, actives raise or lower the signal. In short, it runs like this: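 Using capillary electrophoresis as the read-out, labelled reporter cDNA fragments from transiently transfected HepG2 were sized and quantified. Exposure lasted 24 hours; activity in either direction was referenced to DMSO.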

Assay [8] can be described thus: ATG_TAL_CIS: Attagene CIS-FACTORIAL HepG2 Assay for human TAL Basal Promoter (AID 2282966).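 Note: background control endpoint measuring basal TAL promoter reporter mRNA not a specific factor.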 To be noted: HepG2 Attagene cis-factorial TAL promoter reporter; actives raise or lower the signal. Summed up:
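HepG2, transient MRTU transfection, 24 h compound exposure; RNA → oligo(dT) RT → PCR → 6-FAM primer extension → HpaI digest → CE fluorescence. Bidirectional curve fit vs DMSO. Background-control readout.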

The nature of assay [9]: ATG_TGFb_CIS: Attagene CIS-FACTORIAL HepG2 Assay for human Transforming Growth Factor (TGF) (AID 2282967). The conditions noted are these: HepG2 Attagene CIS TGFb reporter, mRNA transcription; actives raise or lower the signal. In short, it runs like this:
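Liver HepG2 line, cis-factorial reporter panel, 24 h dosing. Quantitation: RT-PCR products labeled with 6-FAM, cut with HpaI, resolved by capillary electrophoresis; DMSO-referenced bidirectional analysis.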

Assay [10] in a line: ATG_VDRE_CIS: Attagene CIS-FACTORIAL HepG2 Assay for human Vitamin D Receptor Element (VDRE) (AID 2282968). The conditions noted are these: HepG2 VDRE cis-reporter transcription, actives raise or lower the signal. In short, it runs like this: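 Steps: transfect HepG2 with multiple reporter transcription units; dose chemicals 24 h; isolate RNA; RT-PCR; label with 6-FAM primer extension; HpaI digest; capillary electrophoresis. Curves fitted both directions against DMSO.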

The target in assay [11] is Estrogen receptor (Homo sapiens) (UniProt P03372). The assay is described as follows: ATG_ERa_TRANS: Attagene TRANS-FACTORIAL HepG2 Assay for human Estrogen Receptor alpha (ERa) (AID 2282970; active = hit-call score of the fitted dose curve at least 0.9, where 1 is the maximum). To be noted: HepG2 Attagene TRANS ERa GAL4 reporter, mRNA. Summed up:
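Reporter mRNA induction after 24 hours, detected by fluorescent RT-PCR and capillary electrophoresis, gives the read-out. Cells are HepG2 transiently transfected with GAL4-UAS reporter transcription units responding to chimeric NR-Gal4. Activity is taken as gain of signal over DMSO baseline.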

The target of assay [12] is X-box-binding protein 1 (Homo sapiens) (UniProt P17861). In words: ATG_Xbp1_CIS: Attagene CIS-FACTORIAL HepG2 Assay for human X-box Binding Protein 1 (XBP1) (AID 2282972). The conditions noted are these: HepG2 XBP1 cis-element reporter, Attagene multiplex; actives raise or lower the signal. In short, it runs like this: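 Changes in reporter transcript abundance, read by RT-PCR and capillary electrophoresis, reflect endogenous transcription factor activity. Transfected HepG2 cells received compound for 24 hours; DMSO defined baseline for bidirectional analysis.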

Assay [13] is described as follows: ATG_M_19_TRANS: Attagene TRANS-FACTORIAL HepG2 Assay for M19 Transcription Factor (Internal Marker) (AID 2282974; active = hit-call score of the fitted dose curve at least 0.9, where 1 is the maximum). To be noted: HepG2 Attagene TRANS-FACTORIAL M19 internal marker reporter. In short, it runs like this:
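Fluorescence of 6-FAM-labelled reporter cDNA fragments, separated by capillary electrophoresis, served as the readout. These derived from HepG2 cells carrying transfected GAL4-UAS reporter units after 24 h dosing, with DMSO as negative control.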

The target of assay [14] is Glucocorticoid receptor (Homo sapiens) (UniProt P04150). The assay is described as follows: ATG_GR_TRANS: Attagene TRANS-FACTORIAL HepG2 Assay for human Glucocorticoid Receptor (GR) (AID 2282978; active = hit-call score of the fitted dose curve at least 0.9, where 1 is the maximum;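 note: activators score as hits since higher reporter transcript over DMSO is fitted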). To be noted: HepG2 Attagene TRANS GR reporter, mRNA transcription. Summed up: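 Fluorescent capillary-electrophoresis quantitation of reporter mRNA is the readout, taken 24 h after dosing human HepG2 cells carrying transiently transfected GAL4-UAS reporter units activated by chimeric NR-GAL4 fusions; activity scored as induction over DMSO.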

Assay [15] concerns the target Nuclear receptor subfamily 1 group I member 3 (Homo sapiens) (UniProt Q14994). In words: ATG_CAR_TRANS: Attagene TRANS-FACTORIAL HepG2 Assay for human Constitutive Androstane Receptor (CAR) (AID 2282969; active = hit-call score of the fitted dose curve at least 0.9, where 1 is the maximum;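 note: activators raise reporter mRNA above DMSO so AC50 marks induction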). To be noted: HepG2 Attagene TRANS-FACTORIAL CAR reporter. In short, it runs like this:
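Steps: transient transfection of HepG2 with multiple GAL4-UAS reporter units; 24 h compound incubation; RNA isolation, RT-PCR, 6-FAM primer extension, HpaI digest; capillary electrophoresis. Gain-of-signal relative to DMSO negative control.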

Assay [16] is described as follows: ATG_GAL4_TRANS: Attagene TRANS-FACTORIAL HepG2 Assay for GAL4 (Internal Marker) (AID 2282976; active = hit-call score of the fitted dose curve at least 0.9, where 1 is the maximum). The conditions noted are these: HepG2 Attagene TRANS GAL4 internal marker reporter. Summed up: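 RT-PCR/capillary electrophoresis readout of reporter mRNA. HepG2, transient MRTU transfection (GAL4-UAS reporters), 24 h compound exposure. Background-control endpoint, positive direction vs DMSO baseline.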

Assay [17] deals with Bile acid receptor (Homo sapiens) (UniProt Q96RI1). In words: ATG_FXR_TRANS: Attagene TRANS-FACTORIAL HepG2 Assay for Farnesoid X Receptor (FXR) (AID 2282979; active = hit-call score of the fitted dose curve at least 0.9, where 1 is the maximum;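 note: hits raise reporter mRNA above DMSO so AC50 marks FXR activation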). To be noted: HepG2 Attagene TRANS FXR-GAL4 reporter transcription. Summed up: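 Read-out: fluorescent reporter transcripts quantified by capillary electrophoresis after RT-PCR of total RNA. Source cells were HepG2 transiently carrying chimeric NR-GAL4 plus GAL4-UAS reporter units, dosed 24 h. Activity fitted upward relative to DMSO baseline.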

Assay [18] concerns the target Estrogen-related receptor gamma (Homo sapiens) (UniProt P62508). In words: ATG_ERRg_TRANS: Attagene TRANS-FACTORIAL HepG2 Assay for human Estrogen-Related Receptor gamma (ERRg) (AID 2282977; active = hit-call score of the fitted dose curve at least 0.9, where 1 is the maximum;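 note: hits increase reporter signal over DMSO so potencies reflect activators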). The conditions noted are these: HepG2 Attagene TRANS reporter, ERRg transactivation. Summed up: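 Induction of reporter transcripts through a chimeric NR-Gal4 protein is quantified in transfected human HepG2 liver cells after 24 h chemical exposure, using RT-PCR with capillary electrophoresis detection and DMSO as baseline.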

A short description of assay [19]: ATG_PPRE_CIS: Attagene CIS-FACTORIAL HepG2 Assay for human Peroxisome Proliferator-activated Response Element (PPRE) (AID 2282958). The conditions noted are these: HepG2 PPRE cis-element reporter, Attagene transcription factor profiling; actives raise or lower the signal. Summed up: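 HepG2, transient MRTU transfection (cis promoter elements, endogenous TFs). 24 h dosing. RNA → oligo(dT) RT → PCR → 6-FAM primer extension → HpaI digest → CE. Bidirectional fit vs DMSO.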

The target of assay [20] is Steroid hormone receptor ERR1 (Homo sapiens) (UniProt P11474). The assay is described as follows: ATG_ERRa_TRANS: Attagene TRANS-FACTORIAL HepG2 Assay for human Estrogen-Related Receptor alpha (ERRa) (AID 2282971; active = hit-call score of the fitted dose curve at least 0.9, where 1 is the maximum). The conditions noted are these: HepG2 Attagene TRANS reporter, ERRa transactivation. Summed up: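 Transfected HepG2, 24 h dosing, ERRa-Gal4 chimera driving GAL4-UAS reporter. Readout: reporter mRNA via RT-PCR plus capillary electrophoresis (fluorescence). Positive direction vs DMSO control.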
Sequence of Steroid hormone receptor ERR1 (Homo sapiens) (P11474 whole entry, looked up, the tested form may be a part): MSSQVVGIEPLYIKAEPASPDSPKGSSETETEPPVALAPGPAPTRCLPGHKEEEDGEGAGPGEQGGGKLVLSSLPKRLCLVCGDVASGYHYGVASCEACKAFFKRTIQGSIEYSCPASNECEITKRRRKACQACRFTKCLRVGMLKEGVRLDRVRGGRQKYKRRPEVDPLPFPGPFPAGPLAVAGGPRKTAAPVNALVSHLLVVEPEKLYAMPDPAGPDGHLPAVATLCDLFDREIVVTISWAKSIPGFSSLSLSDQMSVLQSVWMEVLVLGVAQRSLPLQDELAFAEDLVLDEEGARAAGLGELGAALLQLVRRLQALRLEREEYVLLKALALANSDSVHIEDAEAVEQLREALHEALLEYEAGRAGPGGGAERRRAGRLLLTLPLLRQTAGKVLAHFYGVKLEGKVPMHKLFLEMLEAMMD

Sequence of Estrogen-related receptor gamma (Homo sapiens) (P62508 whole entry, looked up, the tested form may be a part): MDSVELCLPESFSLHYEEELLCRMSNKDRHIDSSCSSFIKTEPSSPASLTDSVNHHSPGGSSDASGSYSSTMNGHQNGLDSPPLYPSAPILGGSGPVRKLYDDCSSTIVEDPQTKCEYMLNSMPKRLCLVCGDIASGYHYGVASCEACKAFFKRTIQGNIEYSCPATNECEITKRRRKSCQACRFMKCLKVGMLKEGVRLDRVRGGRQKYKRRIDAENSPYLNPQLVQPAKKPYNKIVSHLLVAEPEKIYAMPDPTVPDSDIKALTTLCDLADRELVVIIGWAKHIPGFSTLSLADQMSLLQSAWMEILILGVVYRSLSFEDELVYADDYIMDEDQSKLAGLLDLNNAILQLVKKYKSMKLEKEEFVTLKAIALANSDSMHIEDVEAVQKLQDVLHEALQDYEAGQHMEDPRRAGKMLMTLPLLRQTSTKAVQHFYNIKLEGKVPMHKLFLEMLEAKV
Sequence of X-box-binding protein 1 (Homo sapiens) (P17861 whole entry, looked up): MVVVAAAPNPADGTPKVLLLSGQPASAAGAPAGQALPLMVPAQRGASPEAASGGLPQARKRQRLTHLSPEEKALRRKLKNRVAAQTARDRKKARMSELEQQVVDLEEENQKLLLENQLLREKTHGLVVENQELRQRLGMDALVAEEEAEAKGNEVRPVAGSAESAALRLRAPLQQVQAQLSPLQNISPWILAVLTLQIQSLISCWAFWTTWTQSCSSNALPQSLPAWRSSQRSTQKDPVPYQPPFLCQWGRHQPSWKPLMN
Sequence of Nuclear receptor subfamily 1 group I member 3 (Homo sapiens) (Q14994 whole entry, looked up, the tested form may be a part): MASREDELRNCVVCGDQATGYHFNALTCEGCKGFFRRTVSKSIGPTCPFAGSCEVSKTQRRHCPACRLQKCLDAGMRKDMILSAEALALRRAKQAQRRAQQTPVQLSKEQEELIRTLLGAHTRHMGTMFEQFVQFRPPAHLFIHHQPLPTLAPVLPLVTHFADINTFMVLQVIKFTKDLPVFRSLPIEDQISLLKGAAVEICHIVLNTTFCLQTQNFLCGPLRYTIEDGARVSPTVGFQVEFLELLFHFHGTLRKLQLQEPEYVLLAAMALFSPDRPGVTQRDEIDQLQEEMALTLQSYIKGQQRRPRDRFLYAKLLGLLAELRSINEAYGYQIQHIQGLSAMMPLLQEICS
Sequence of Estrogen receptor (Homo sapiens) (P03372 whole entry, looked up, the tested form may be a part): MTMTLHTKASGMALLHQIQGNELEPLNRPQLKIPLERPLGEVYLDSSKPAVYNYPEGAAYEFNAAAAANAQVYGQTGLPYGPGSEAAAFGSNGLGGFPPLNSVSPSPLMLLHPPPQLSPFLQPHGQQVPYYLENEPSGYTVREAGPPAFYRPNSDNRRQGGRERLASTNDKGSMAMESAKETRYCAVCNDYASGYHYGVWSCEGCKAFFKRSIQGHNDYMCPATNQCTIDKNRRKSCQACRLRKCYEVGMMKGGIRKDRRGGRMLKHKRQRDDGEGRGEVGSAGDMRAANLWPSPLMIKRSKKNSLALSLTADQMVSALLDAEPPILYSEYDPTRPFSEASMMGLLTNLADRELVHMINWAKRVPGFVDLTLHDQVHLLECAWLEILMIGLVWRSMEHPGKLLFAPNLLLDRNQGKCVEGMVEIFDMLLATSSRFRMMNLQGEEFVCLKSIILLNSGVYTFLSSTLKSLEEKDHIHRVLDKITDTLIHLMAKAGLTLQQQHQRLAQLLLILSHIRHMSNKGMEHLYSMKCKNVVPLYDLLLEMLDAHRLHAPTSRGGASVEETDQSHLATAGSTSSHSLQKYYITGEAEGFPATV
Sequence of Signal transducer and activator of transcription 3 (Homo sapiens) (P40763 whole entry, looked up): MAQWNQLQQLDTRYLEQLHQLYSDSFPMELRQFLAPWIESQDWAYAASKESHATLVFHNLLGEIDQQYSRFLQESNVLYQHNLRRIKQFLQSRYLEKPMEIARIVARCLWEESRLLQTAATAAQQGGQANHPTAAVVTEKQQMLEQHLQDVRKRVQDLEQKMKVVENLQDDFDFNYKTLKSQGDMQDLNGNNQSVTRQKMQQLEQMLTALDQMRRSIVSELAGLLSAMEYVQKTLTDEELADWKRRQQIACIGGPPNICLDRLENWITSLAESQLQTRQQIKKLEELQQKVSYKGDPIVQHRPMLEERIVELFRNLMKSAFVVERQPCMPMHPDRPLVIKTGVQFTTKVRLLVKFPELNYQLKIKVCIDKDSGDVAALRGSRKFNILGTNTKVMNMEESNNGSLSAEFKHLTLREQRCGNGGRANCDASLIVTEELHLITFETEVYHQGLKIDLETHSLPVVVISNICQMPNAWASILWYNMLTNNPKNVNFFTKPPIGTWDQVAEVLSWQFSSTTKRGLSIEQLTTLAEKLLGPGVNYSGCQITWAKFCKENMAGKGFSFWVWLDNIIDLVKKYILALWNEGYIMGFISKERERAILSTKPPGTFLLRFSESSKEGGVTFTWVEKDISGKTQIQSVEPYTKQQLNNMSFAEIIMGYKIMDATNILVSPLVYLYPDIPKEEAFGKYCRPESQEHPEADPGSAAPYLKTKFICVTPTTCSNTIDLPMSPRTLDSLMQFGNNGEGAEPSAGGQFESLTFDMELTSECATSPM
Sequence of Transcription factor Sp1 (Homo sapiens) (P08047 whole entry, looked up): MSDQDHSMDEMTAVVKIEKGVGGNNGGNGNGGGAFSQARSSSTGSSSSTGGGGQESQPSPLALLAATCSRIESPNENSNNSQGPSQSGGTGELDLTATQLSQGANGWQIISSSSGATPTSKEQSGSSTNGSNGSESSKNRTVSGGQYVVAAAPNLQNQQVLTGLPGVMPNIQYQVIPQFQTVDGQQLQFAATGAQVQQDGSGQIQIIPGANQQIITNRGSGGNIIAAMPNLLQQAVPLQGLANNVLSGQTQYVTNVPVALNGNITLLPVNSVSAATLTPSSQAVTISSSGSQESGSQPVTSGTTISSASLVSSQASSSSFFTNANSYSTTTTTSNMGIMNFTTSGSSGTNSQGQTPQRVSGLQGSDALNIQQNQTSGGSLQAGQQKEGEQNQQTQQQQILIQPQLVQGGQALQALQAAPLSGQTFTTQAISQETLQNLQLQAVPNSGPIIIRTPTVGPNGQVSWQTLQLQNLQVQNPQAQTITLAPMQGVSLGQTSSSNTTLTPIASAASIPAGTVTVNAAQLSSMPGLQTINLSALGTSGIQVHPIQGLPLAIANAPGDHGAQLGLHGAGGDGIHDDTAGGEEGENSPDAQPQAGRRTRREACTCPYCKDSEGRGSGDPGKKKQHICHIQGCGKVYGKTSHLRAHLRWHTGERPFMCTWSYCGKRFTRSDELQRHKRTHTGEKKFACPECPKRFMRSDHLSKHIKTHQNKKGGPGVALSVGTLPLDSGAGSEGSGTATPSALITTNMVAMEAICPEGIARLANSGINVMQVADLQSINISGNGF
Sequence of Bile acid receptor (Homo sapiens) (Q96RI1 whole entry, looked up, the tested form may be a part): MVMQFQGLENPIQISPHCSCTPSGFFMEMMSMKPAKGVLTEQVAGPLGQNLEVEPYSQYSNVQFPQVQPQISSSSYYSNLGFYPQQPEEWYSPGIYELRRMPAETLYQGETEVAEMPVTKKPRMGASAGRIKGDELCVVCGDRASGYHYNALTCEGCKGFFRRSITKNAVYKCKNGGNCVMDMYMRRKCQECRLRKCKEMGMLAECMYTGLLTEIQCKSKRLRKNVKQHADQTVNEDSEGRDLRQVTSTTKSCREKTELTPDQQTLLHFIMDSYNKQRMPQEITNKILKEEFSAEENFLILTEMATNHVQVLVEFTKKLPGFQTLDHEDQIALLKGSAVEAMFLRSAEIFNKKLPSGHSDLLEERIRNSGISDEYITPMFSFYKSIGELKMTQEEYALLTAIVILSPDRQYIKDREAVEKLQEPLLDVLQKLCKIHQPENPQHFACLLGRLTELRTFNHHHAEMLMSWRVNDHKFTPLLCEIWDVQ
Sequence of Glucocorticoid receptor (Homo sapiens) (P04150 whole entry, looked up, the tested form may be a part): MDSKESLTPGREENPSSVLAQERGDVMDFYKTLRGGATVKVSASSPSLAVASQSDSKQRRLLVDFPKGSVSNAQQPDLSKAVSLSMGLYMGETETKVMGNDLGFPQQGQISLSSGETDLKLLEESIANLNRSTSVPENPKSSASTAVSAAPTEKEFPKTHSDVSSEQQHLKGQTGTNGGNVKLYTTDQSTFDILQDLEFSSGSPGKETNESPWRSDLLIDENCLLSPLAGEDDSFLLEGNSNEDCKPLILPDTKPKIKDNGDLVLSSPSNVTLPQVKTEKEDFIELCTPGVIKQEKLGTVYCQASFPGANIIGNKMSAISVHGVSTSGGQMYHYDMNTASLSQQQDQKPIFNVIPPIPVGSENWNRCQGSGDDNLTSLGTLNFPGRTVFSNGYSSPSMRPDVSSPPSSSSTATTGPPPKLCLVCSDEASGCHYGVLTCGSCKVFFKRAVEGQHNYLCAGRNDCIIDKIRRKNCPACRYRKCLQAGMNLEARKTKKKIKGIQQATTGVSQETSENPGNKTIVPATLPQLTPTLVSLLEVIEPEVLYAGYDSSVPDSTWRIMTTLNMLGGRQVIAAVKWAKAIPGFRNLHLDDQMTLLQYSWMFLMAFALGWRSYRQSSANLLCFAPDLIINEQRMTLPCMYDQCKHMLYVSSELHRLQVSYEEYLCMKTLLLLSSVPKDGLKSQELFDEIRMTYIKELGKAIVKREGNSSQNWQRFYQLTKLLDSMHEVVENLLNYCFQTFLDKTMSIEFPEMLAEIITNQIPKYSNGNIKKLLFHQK

As to `Nc1ccc(-c2ccc(N)c(Cl)c2)cc1Cl`, the concentration at half-maximal activity (AC50) in assay [1] was 24.3 µM (active); in [7] it was 4.63 µM (active); in [10], 37.6 µM (active); in assay [11] it was 2.04 µM (active). For the same compound, the outcome in [2], in assay [3], in [4], in [5], in [6] and in [8] was inactive. For the same compound, the result in [9], in [12], in [13] and in assay [14] was inactive.
On to `CCOP(OCC)OCC`, for which the compound was called inactive in [1], in [2], in [3], in assay [4], in assay [5] and in assay [7]. The outcome in [9], in assay [15], in [12], in assay [16] and in [17] was inactive.
In the case of `Fc1ccc(C2(Cn3cncn3)OC2c2ccccc2Cl)cc1` (centres undefined), the compound was classed as inactive in assay [1], in [2], in assay [3], in assay [6], in [7] and in assay [9]. For the same compound, the outcome in assay [11], in assay [12], in assay [13] and in assay [17] was inactive. Also, the AC50 in [4] is 27.3 µM (active); in assay [10], 12.3 µM (active).
Regarding `N#Cc1ccccn1`, the call in [1], in [2], in [3], in assay [4], in [5] and in assay [6] was inactive. In addition, the result in assay [7], in assay [8], in [9], in assay [15], in assay [12] and in assay [16] was inactive.
`CC(C)OC(=O)Nc1ccccc1`: the call in assay [1], in assay [2], in [3], in [4], in assay [5] and in [6] was inactive. The outcome in assay [7], in assay [8], in assay [9], in assay [10], in assay [12] and in [18] was inactive.
Regarding `COP(=S)(OC)Oc1c(Cl)cc(C)cc1Cl`, the call in assay [19], in assay [3], in assay [4], in assay [5], in assay [6] and in [7] was inactive. Moreover, the compound was called inactive in assay [8], in [9], in [15], in assay [20], in [12] and in assay [13]. Also, the compound was called inactive in assay [16] and in assay [14]. Moreover, the half-maximal activity concentration (AC50) was 7.7 µM (active) in assay [10] and 3.3 µM (active) in assay [11].
With `CC(=O)C=C(C)C`, the outcome in [1], in assay [2], in [3], in [4], in [6] and in assay [7] was inactive. Also, the outcome in assay [8], in [9], in assay [10], in assay [11], in [20] and in assay [12] was inactive. Also, the compound was classed as inactive in assay [16] and in assay [18].
In the case of `NC(=O)O`, the outcome in assay [2], in assay [3], in assay [4], in assay [5], in assay [6] and in assay [7] was inactive. In addition, the call in assay [8], in assay [9], in assay [10], in assay [15], in assay [11] and in [20] was inactive. Further, the outcome in assay [12], in [13], in assay [16] and in assay [18] was inactive.
As to `[O-][Cl+2]([O-])O`, the outcome in assay [2], in assay [3], in assay [4], in [5], in assay [6] and in assay [7] was inactive. The outcome in assay [8], in assay [9], in [10], in [15], in assay [12] and in assay [16] was inactive.
